Reference: PubChem BioAssay AID489037 (National Center for Advancing Translational Sciences (NCATS), 2010)
“And” between values parts separate entries of the source, which are not always exact repeats. Equal values may be shown once. Records with an inconclusive call do not appear. Some structures have more than one record in an assay (separate samples or runs), and their calls can disagree. The source made the active and inactive calls. Calls come from the whole dose curve; as a rule, active = well fitted inhibition curve with a large enough effect; inconclusive = small, poorly fitted or top-dose-only effect, or effect the other way; inactive = no such curve, though single readings can be large or run the other way.

target: Nuclear receptor ROR-gamma (Mus musculus) (UniProt P51450); test: Secondary confirmation assay for inhibitors of ROR gamma transcriptional activity; conditions: Drosophila S2 Gal4-RORgamma UAS-luciferase reporter, 20 h; series mostly up to 92.2 µM
Sequence (P51450 whole entry, looked up, the tested form may be a part): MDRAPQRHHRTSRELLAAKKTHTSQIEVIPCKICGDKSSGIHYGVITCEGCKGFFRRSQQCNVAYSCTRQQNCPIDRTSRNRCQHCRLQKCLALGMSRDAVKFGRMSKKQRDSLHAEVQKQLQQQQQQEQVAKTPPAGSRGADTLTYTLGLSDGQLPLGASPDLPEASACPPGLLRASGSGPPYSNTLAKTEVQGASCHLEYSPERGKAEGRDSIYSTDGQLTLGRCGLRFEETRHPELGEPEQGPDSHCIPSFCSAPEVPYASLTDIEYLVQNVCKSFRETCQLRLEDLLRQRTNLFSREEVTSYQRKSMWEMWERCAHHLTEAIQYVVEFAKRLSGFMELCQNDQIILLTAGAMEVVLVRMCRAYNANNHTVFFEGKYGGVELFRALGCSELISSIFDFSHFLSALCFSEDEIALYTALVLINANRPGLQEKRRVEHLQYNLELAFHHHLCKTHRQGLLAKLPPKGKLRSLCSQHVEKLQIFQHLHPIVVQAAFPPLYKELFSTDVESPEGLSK
Excerpt: NIH Molecular Libraries Probe Production Network [MLPCN] NIH Chemical Genomics Center [NCGC] MLPCN Grant: R03 DA026211-01 Assay Provider: Dan Littman, New York University Keywords: NIH Roadmap, MLPCN, MLI, MLSMR, qHTS, NCGC, qHTS, nuclear hormone receptor, retinoic acid-related orphan receptor, ROR gamma Assay Overview: The retinoic acid-related orphan receptor (ROR) gamma is a transcription factor that has a central role in the differentiation of Th17 cells, a subset of T helper cells that secrete the inflammatory cytokines IL-17, IL-17F, and IL-22. Th17 cells have been implicated in graft versus host disease, autoimmune disease and asthma. ROR gamma is induced in naive T helper cells in the presence of TGF-beta combined with IL-6, IL-21, or IL-23, and thereafter directs the expression of the Th17 lineage cytokines. To study the mechanism of action of ROR gamma, an insect cell-based assay was screened. This Drosophila Schneider cell line was stably transfected with two vectors: a gene expressing a fusion of the Gal4 DNA binding domain and ROR gamma transactivation domain under the control of the metallothionine promoter and a Photinus luciferase reporter regulated by the Gal4 binding site enhancer, UAS. […] Small molecule inhibitors of ROR gamma activity are detected by a decrease in luciferase reporter activity.
Assay Protocol Summary: For screening, 600 cells in 4 uL/well were dispensed into white solid 1536-well plates (Grenier) using a solenoid-based dispenser. Following transfer of 23 nL compound or DMSO vehicle by a pin tool, the plates were incubated 1 hr at ambient temperature, and 1 uL/well copper sulfate (700 uM final concentration) was added. The plates were centrifuged 15 s at 1000 RPM and incubated 20 hr at ambient temperature. After addition of 1.5 uL Photinus luciferase detection reagent, the plates were incubated 10 min at ambient temperature and then read by an ViewLux (Perkin Elmer) to detect luminescence. Keywords: NIH Roadmap, MLPCN, MLI, MLSMR, qHTS, NCGC, qHTS, nuclear hormone receptor, retinoic acid-related orphan receptor, ROR gamma

Row | SMILES | Potency
1 | COc1cc(O)c(C(CC(=O)N2CC(C)CC(C)C2)c2ccc(O)cc2)c(OC)c1 (stereo not given) | 2.04 µM (active)
2 | CCC1(CC)CCN(C(=O)CC(c2ccc3c(c2)OCO3)c2c(O)cc(OC)cc2OC)C1 (stereo not given) | 22.9 µM (active)
3 | COc1cc(OC)c(C(CC(=O)N2CC(C)CC(C)C2)c2ccc3c(c2)OCO3)c(OC)c1 (stereo not given) | 4.57 µM (active)
4 | COc1cc(O)c(C(CC(=O)N2CCCC(c3ccccc3)C2)c2ccc3c(c2)OCO3)c(OC)c1 (stereo not given) | inactive
5 | COc1cc(O)c(C(CC(=O)N2CCC[C@@H](C)C2)c2ccc3c(c2)OCO3)c(OC)c1 (stereo not given in full) | 5.12 µM (active) and 22.9 µM (active) and inactive
6 | CCOc1ccc(C(CC(=O)N2CCCC(C)C2)c2c(O)cc(OC)cc2OC)cc1 (stereo not given) | 4.07 µM (active)
7 | COc1cc(O)c(C(CC(=O)N2CCOCC2)c2ccc3c(c2)OCO3)c(OC)c1 (stereo not given) | inactive
8 | COc1cc(O)c(C(CC(=O)N2CCC(c3ccccc3)CC2)c2ccc3c(c2)OCO3)c(OC)c1 (stereo not given) | inactive
9 | COc1cc(O)c(C(CC(=O)N(C)c2cccc(C)c2)c2ccc3c(c2)OCO3)c(OC)c1 (stereo not given) | inactive
10 | COc1cc(O)c(C(CC(=O)N2CCC[C@H](C)C2)c2ccc3c(c2)OCO3)c(OC)c1 (stereo not given in full) | 9.11 µM (active) and 3.23 µM (active) and inactive
11 | CC(C)[C@H](NC(=O)C1CCN(C(=O)[C@@H]2CCCN2C(=O)OC(C)(C)C)CC1)C(=O)NCc1ccc(F)cc1 | 32.3 µM (active)
12 | CC1CCCN(C(=O)CC(c2ccccc2)c2ccc(O)cc2)C1 (stereo not given) | inactive
13 | CCOC(=O)c1sc(NC(=O)c2ccc(S(=O)(=O)N(C)C)cc2)nc1C | 0.129 µM (active)
14 | COc1cc(O)c(C(CC(=O)N2CC(C)CC(C)C2)c2ccc(N(C)C)cc2)c(OC)c1 (stereo not given) | 2.88 µM (active)
15 | COc1cc(O)c(C(CC(=O)N2CCC(C)CC2)c2ccc(C)cc2)c(OC)c1 (stereo not given) | 14.4 µM (active)
16 | COc1ccc(C(CC(=O)N2CCCC(C)C2)c2c(O)cc(OC)cc2OC)cc1 (stereo not given) | 2.29 µM (active)
17 | Cc1ccc(C(=O)O/N=C/c2ccc(N(C)C)cc2)cc1 | 32.3 µM (active)
18 | CCOc1ncccc1C(=O)OCC(=O)Nc1ccc(-c2nc3ccc(C)cc3s2)cc1 | 0.407 µM (active)
19 | COc1cc(O)c(C(CC(=O)N2CCCC(COc3ccc(F)cc3)C2)c2ccc3c(c2)OCO3)c(OC)c1 (stereo not given) | inactive
20 | COc1ccc(C(CC(=O)N2CCCC(C)C2)c2ccccc2)cc1 (stereo not given) | inactive

Row | SMILES | Potency
21 | CC1CCCN(C(=O)CC(c2ccccc2)c2ccccc2O)C1 (stereo not given) | inactive
22 | COc1cc(O)c(C(CC(=O)N2CCCC(CN3CCCCC3)C2)c2ccc3c(c2)OCO3)c(OC)c1 (stereo not given) | inactive
23 | Cc1cc(C)nc(-n2nc(C)cc2NC(=O)CNC(C)c2ccccc2)n1 (stereo not given) | 5.75 µM (active)
24 | Cc1cc(C)c2sc(NC(=O)c3ccc(N4C(=O)CCC4=O)cc3)nc2c1 | 0.229 µM (active)
25 | COc1cc(C)nc(-n2nc(C)cc2OC)n1 | 3.23 µM (active)
26 | COc1ccc(C(CC(=O)N2CCCC(C)C2)c2c(O)cc(OC)cc2OC)c(OC)c1 (stereo not given) | inactive
27 | COc1cc(O)c(C(CC(=O)N2CC(C)NC(C)C2)c2ccc3c(c2)OCO3)c(OC)c1 (stereo not given) | inactive
28 | C[C@H]1O[C@@H](O[C@H]2[C@@H](O)C[C@@H](O[C@H]3[C@@H](O)C[C@H](O[C@H]4CC[C@@]5(C)[C@H](CC[C@@H]6[C@@H]5CC[C@]5(C)[C@@H](C7=CC(=O)OC7)CC[C@]65O)C4)O[C@@H]3C)O[C@@H]2C)C[C@H](O)[C@@H]1O | 1.44 µM (active)
29 | CN1CCN(C(=O)CCN2C(=O)/C(=C\c3ccccc3F)SC2=S)CC1 | 18.2 µM (active)
30 | COc1cc(O)c(C(CC(=O)N2CCCC(C(C)C)C2)c2ccc3c(c2)OCO3)c(OC)c1 (stereo not given) | 25.7 µM (active)
31 | COC(=O)c1ccc(OCC(=O)c2ccc(O)cc2O)cc1 | 0.363 µM (active)
32 | COc1ccc(OC)c(NC(=S)N(CCc2c(C)[nH]c3ccccc23)Cc2cccs2)c1 | 12.9 µM (active)
33 | COCOc1cc(OC)cc(OC)c1C(CC(=O)N1CC(C)CC(C)C1)c1ccc2c(c1)OCO2 (stereo not given) | 4.07 µM (active)
34 | COc1cc(O)c(C(CC(=O)Nc2cccc3ccccc23)c2ccc3c(c2)OCO3)c(OC)c1 (stereo not given) | inactive
35 | COc1cc(O)c(C(CC(=O)N2CCCCC2C)c2ccc3c(c2)OCO3)c(OC)c1 (stereo not given) | 25.7 µM (active)
36 | Cc1cc(C)c2[nH]c(C(=O)Nc3ccc4c(c3)OCO4)cc2c1 | 0.257 µM (active)
37 | COc1cc(OC)c(C(c2ccccc2)C(C)(C)C(=O)N2CC(C)CC(C)C2)c(OC)c1 (stereo not given) | 5.12 µM (active)
38 | CC1CCCN(C(=O)CC(c2ccc3c(c2)OCO3)c2ccc(O)cc2O)C1 (stereo not given) | inactive
39 | O=C(NC(=S)Nc1nc(-c2ccccc2)cs1)c1cccnc1 | 5.12 µM (active)
40 | COc1cc(O)c(C(CC(=O)N2CCCC(C)C2)c2ccc(C(C)C)cc2)c(OC)c1 (stereo not given) | 14.4 µM (active)
